Source: the supplement of paper PMC4709259
Structures can show the parent of a compound that is named as a salt. ± gives the standard deviation.

Legend:
Jurkat [1] = assay: mean cell size (FSC-A) relative to DMSO control (fraction of control); higher = larger cells; conditions: 48 h
Procedure, shortened: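 Jurkat cells at 600 cells/µl were incubated for 1 h and then treated for 48h with the Enzo Screen-Well FDA Approved Drug Library v2.0 at 25µM, with DMSO at 0.9% (v/v) final. Compounds that reduced counts below 20% of controls were retested in 10-fold dilutions down to 25nM. Cell count and mean cell size, taken as forward scatter area, were measured by flow cytometry relative to solvent-only controls. Each plate carried 6-12 controls, and values are means of 3 biological replicates.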

Jurkat [2] = assay: cell count relative to DMSO control (fraction of control); higher = more cells (less growth inhibition); conditions: 48 h

Row | SMILES | mean cell size (Jurkat [1]) | cell count (Jurkat [2])
1 | CC=CC(=O)N(CC)c1ccccc1C [Crotamiton] (concentration: 25 µM) | 0.972 ± 0.034 | 0.809 ± 0.17
2 | Nc1nc(F)nc2c1ncn2[C@@H]1O[C@H](COP(=O)(O)O)[C@@H](O)[C@@H]1O [Fludarabine Phosphate] (concentration: 2.5 µM) | 1.327 ± 0.0094 | 0.378 ± 0.024
3 | CC(C)(C)NCC(O)c1ccc(O)c(CO)c1 (configuration not stated) [Salbutamol Hemisulfate] (concentration: 25 µM) | 1.01 ± 0.056 | 0.916 ± 0.11
4 | CNNCc1ccc(C(=O)NC(C)C)cc1 [Procarbazine·HCl] (concentration: 25 µM) | 1.01 ± 0.053 | 0.822 ± 0.1
5 | CCC(C)(C)C(=O)O[C@H]1C[C@@H](C)C=C2C=C[C@H](C)[C@H](CC[C@@H]3C[C@@H](O)CC(=O)O3)[C@H]21 [Simvastatin] (concentration: 25 µM) | 1.05 ± 0.054 | 0.698 ± 0.029
6 | c1cnc2cc3c(cc2n1)[C@@H]1CNC[C@H]3C1 [Varenicline Tartrate] (concentration: 25 µM) | 1.02 ± 0.038 | 1.01 ± 0.062
7 | CC(C)(C)NC[C@H](O)COc1cccc2c1CCCC2=O [Levobunolol·HCl] (concentration: 25 µM) | 0.964 ± 0.056 | 1.11 ± 0.03
8 | CN1CCN2c3ncccc3Cc3ccccc3C2C1 (configuration not stated) [Mirtazapine] (concentration: 25 µM) | 0.958 ± 0.033 | 0.951 ± 0.02
9 | CCN(CC)C(=O)C1(c2ccccc2)CC1CN (configuration not stated) [Milnacipran·HCl] (concentration: 25 µM) | 0.977 ± 0.032 | 0.792 ± 0.1
10 | CCN(CC)CCNC(=O)c1ccc(N)cc1 [Procainamide·HCl] (concentration: 25 µM) | 1.03 ± 0.025 | 0.935 ± 0.17
11 | C[C@]12C=CC(=O)C=C1CC[C@@H]1[C@@H]2[C@@H](O)C[C@@]2(C)[C@H]1CC[C@]2(O)C(=O)CO [Prednisolone] (concentration: 25 µM) | 0.979 ± 0.017 | 0.836 ± 0.14
12 | NS(=O)(=O)c1cc2c(cc1C(F)(F)F)NC(Cc1ccccc1)NS2(=O)=O (configuration not stated) [Bendroflumethiazide] (concentration: 25 µM) | 0.957 ± 0.041 | 0.902 ± 0.08
13 | C=C1/C(=C\C=C2/CCC[C@]3(C)[C@@H]([C@H](C)/C=C/[C@@H](O)C4CC4)CC[C@@H]23)C[C@@H](O)C[C@@H]1O [Calcipotriene] (concentration: 25 µM) | 0.933 ± 0.064 | 0.654 ± 0.08
14 | Cc1nccn1CC1CCc2c(c3ccccc3n2C)C1=O (configuration not stated) [Ondansetron] (concentration: 25 µM) | 0.97 ± 0.028 | 0.816 ± 0.074
15 | CNCCC(Oc1ccc(C(F)(F)F)cc1)c1ccccc1 (configuration not stated) [Fluoxetine·HCl] (concentration: 25 µM) | 0.992 ± 0.039 | 0.68 ± 0.14
16 | CCC(=O)OCC(=O)[C@@]1(OC(=O)CC)[C@@H](C)C[C@H]2[C@@H]3CCC4=CC(=O)C=C[C@]4(C)[C@@]3(Cl)[C@@H](O)C[C@@]21C [Beclomethasone Dipropionate] (concentration: 25 µM) | 0.913 ± 0.049 | 0.774 ± 0.07
17 | COc1c(N2CCNC(C)C2)c(F)cc2c(=O)c(C(=O)O)cn(C3CC3)c12 (configuration not stated) [Gatifloxacin] (concentration: 25 µM) | 0.956 ± 0.024 | 0.661 ± 0.17
18 | CC(C)C(=O)Nc1ccc([N+](=O)[O-])c(C(F)(F)F)c1 [Flutamide] (concentration: 25 µM) | 0.918 ± 0.033 | 0.329 ± 0.14
19 | CC(C)C(=O)OCC(=O)[C@@]12O[C@H](C3CCCCC3)O[C@@H]1C[C@H]1[C@@H]3CCC4=CC(=O)C=C[C@]4(C)[C@H]3[C@@H](O)C[C@@]12C [Ciclesonide] (concentration: 2.5 µM) | 0.9714 ± 0.0087 | 0.838 ± 0.08
20 | CC1=C(/C=C/C(C)=C\C=C\C(C)=C\C(=O)O)C(C)(C)CCC1 [Alitretinoin] (concentration: 25 µM) | 0.927 ± 0.025 | 0.555 ± 0.18
21 | NCc1ccc(S(N)(=O)=O)cc1 [Mafenide·HCl] (concentration: 25 µM) | 0.92 ± 0.056 | 1.17 ± 0.04
22 | OCc1cc(C(O)CNCCCCCCOCCCCc2ccccc2)ccc1O (configuration not stated) [Salmeterol] (concentration: 25 µM) | 0.927 ± 0.023 | 0.669 ± 0.042
23 | CC(CCc1ccc(O)cc1)NCCc1ccc(O)c(O)c1 (configuration not stated) [Dobutamine·HCl] (concentration: 25 µM) | 0.952 ± 0.042 | 0.464 ± 0.13
24 | COc1ccc2[nH]c([S+]([O-])Cc3ncc(C)c(OC)c3C)nc2c1 (configuration not stated) [Omeprazole] (concentration: 25 µM) | 0.946 ± 0.035 | 0.946 ± 0.083
25 | CCN(CC)C(=S)SSC(=S)N(CC)CC [Disulfiram] (concentration: 25 µM) | 0.959 ± 0.051 | 0.559 ± 0.15
26 | Cc1cn[nH]c1 [Fomepizole] (concentration: 25 µM) | 0.99 ± 0.036 | 0.868 ± 0.17
